Compound activity from PubChem.
NSD2 HMT inh: NSD2 (human) methyltransferase inhibition; 0.54% of 310,000 active; NSD2 peptide methylation, AlphaScreen, 120 min; inhibition, % at 12.5 µM; O96028; in the data active = inhibition above about 50%
SIRT5 inh: blocks human SIRT5 desuccinylation of peptide. Q9NXA8. Purified SirT5, succinyl-peptide AMC, trypsin-coupled fluorescence. inhibition, % at 15 µM. 1.1% of 330,000 active. AID 652115; in the data active = inhibition above about 15%
CASP6 VEID inh: caspase-6 (human) enzyme inhibition; P55212; purified caspase-6, Z-VEID-R110 cleavage fluorescence; inhibition, % at 12.5 µM; 0.53% of 350,000 active;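 active = mean inhibition across replicates at least about 35%, with every replicate also reaching that limit, limit read from the data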;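 also: 0% = median of neutral control wells and 100% = no fluorescence left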
Target sequence (P55212 24-179 limits assumed): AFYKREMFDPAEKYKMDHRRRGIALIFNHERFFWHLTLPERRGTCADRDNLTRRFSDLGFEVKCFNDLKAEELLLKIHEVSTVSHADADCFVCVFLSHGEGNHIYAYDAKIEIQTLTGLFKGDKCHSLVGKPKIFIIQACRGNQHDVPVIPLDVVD
Target sequence (P55212 194-293 limits assumed): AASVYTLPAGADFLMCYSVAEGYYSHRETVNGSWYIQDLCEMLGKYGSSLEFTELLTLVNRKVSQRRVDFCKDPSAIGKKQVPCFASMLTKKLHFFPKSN
UBC9 SUMO inh: blocks human SUMOylation mediated by UBC9 | P63279 | HTRF SUMOylation assay, SAE1/SAE2 + UBC9, in vitro | inhibition, % at 35 µM | 0.36% of 290,000 active | AID 2006; in the data active = inhibition above about 50%, passing the limit was not always enough
Target sequence (P63279 whole entry, looked up): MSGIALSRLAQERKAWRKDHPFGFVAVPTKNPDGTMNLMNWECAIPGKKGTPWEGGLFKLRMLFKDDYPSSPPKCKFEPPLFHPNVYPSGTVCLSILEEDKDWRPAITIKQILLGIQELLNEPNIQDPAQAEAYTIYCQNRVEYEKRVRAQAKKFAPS
An asterisk follows results filed as active; / = no result shown; ! = not confirmed by another sample. Sampled rows, rich in hits. Any-hit rate of the full collection: about 1.6%.

SMILES	NSD2 HMT inh	SIRT5 inh	CASP6 VEID inh	UBC9 SUMO inh
C[C@@H]1CN([C@@H](C)CO)C(=O)c2cccc(NC(=O)Nc3ccc(F)cc3)c2O[C@H]1CN(C)C	/	-3.1	-0.5	/
Cc1cc(C=O)c(C)n1-c1ccc(N2CCCCC2)c([N+](=O)[O-])c1	64.7*	/	/	-11.8
CC(C)C(=O)Nc1ncc(Cc2ccccc2Cl)s1	-1.0	1.0	0.2	14.1
O=C(CCN1C(=O)/C(=C/c2ccco2)SC1=S)Nc1ccc(C(=O)O)c(O)c1	26.9	49.7*	73.6*	/
COc1ccc(Cc2c(-c3ccco3)nc3c(C)cc(Br)cn23)c(C)c1	/	-1.1	38.9*	/
CC(=O)OCC1=C(C(=O)O)N2C(=O)C(NC(=O)c3ccc(COc4c(C)cccc4Cl)o3)C2SC1 (configuration not stated)	/	-1.9	40.5*	13.7
C[C@H](NC(=O)C[C@H]1CC[C@@H](NC(=O)C2CCC2)[C@@H](CO)O1)c1ccccc1	/	1.2	8.6	/
O=c1ccc(-c2ccc(S(=O)(=O)Nc3cccc([N+](=O)[O-])c3)s2)n[nH]1	4.6	-8.4	36.5*	3.8
CCCN(C)C[C@@H]1Oc2cc(-c3ccncc3)ccc2S(=O)(=O)N([C@@H](C)CO)C[C@@H]1C	/	11.7	1.5	/
CCNC(=O)C[C@H]1CC[C@@H]2[C@@H](COc3ccc(NC(=O)C4CCCCC4)cc3C(=O)N2C)O1	/	5.6	-3.7	/
O=C(C[C@H]1CC[C@@H]2[C@H](COC[C@H](O)CN2S(=O)(=O)c2ccccc2)O1)NCc1ccc2c(c1)OCO2	/	-1.8	-2.7	/
Cc1cc(C(=O)NCC2CCCCC2)ccc1[N+](=O)[O-]	7.8	22.0*	-1.7	17.3
Cc1cc(C(=O)COC(=O)c2n[nH]c(=O)c3ccccc23)c(C)n1C	-0.2	0.5	4.3	/
O=C(Cn1cnc2c(nnn2-c2ccccc2)c1=O)NCC1CCCO1 (configuration not stated)	/	3.9	0.4	12.1
C[C@@H]1CN([C@H](C)CO)C(=O)c2cccc(NS(=O)(=O)c3cn(C)cn3)c2O[C@@H]1CN(C)Cc1ccc(Oc2ccccc2)cc1	/	-0.4	-0.7	/
CCc1cccc(CC)c1NC(=S)N1CCn2cccc2C1c1ccncc1 (configuration not stated)	-0.6	17.3*	-2.3	0.7
CCOc1ccc(C(=O)NC2CCCCCCC2)cc1	-3.3	-3.6	0.4	/
Cn1cccc1/C=C1\SC(=O)N(CC(=O)Nc2ccc(Cl)cc2)C1=O	/	1.1	0.2	17.4
CCS(=O)(=O)N1CC(=O)N2[C@H](CO)[C@H](c3ccc(C4=CCCCC4)cc3)[C@@H]2C1	/	22.1*	/	/
CCC(CNc1cc(OC)cc2cccnc12)NC1CCCCC1 (configuration not stated)	79.7*	2.8	70.5*	101.5*
Cc1cc(C)c2nc(N3C(=O)C(O)=C(C(=O)c4ccco4)C3c3ccco3)sc2c1 (configuration not stated)	0.4	1.7	68.3*	11.7
CCC/C(O)=C1\C(=O)CCCC1=NCCc1c(C)[nH]c2ccccc12	7.0	25.0*	-1.6	7.9
C[C@@H]1CN([C@H](C)CO)C(=O)c2cc(NC(=O)c3ccncc3)ccc2O[C@@H]1CN(C)C(=O)Nc1ccc2c(c1)OCO2	/	19.8*	-1.7	/
CCCC#Cc1cnc2c(c1)C(=O)N([C@@H](C)CO)C[C@@H](C)[C@H](CN(C)S(=O)(=O)c1cccc(OC)c1)O2	/	29.0*	-1.0	/
Cc1c(C=C2C(=O)c3ccccc3C2=O)cc(C#N)n1C	/	/	/	14.1
SMILES	NSD2 HMT inh	SIRT5 inh	CASP6 VEID inh	UBC9 SUMO inh
C[C@H](O)C#Cc1ccc2c(c1)O[C@@H](CN(C)Cc1ccc(-c3ccccc3)cc1)[C@@H](C)CN([C@H](C)CO)S2(=O)=O	/	22.5*	0.8	/
Cc1ccnc(NC(=O)c2cccc(NC(=O)c3ccccc3F)c2)c1	-1.5	/	/	/
OC[C@@H]1[C@@H](c2ccccc2)C2(CN(Cc3nccs3)C2)N1Cc1cccnc1	/	11.5	0.5	/
O=C(Nc1ccc2c(c1)OCO2)N1[C@@H]2CNC[C@H]1C2c1ccc(/C=C/c2ccccc2)cc1 (some centres not stated)	/	5.3	-1.4	/
Cc1ccccc1-c1ccccc1[C@@H]1[C@@H](C#N)N(C(=O)c2ccccc2)[C@H]1CO	/	-4.8	-0.1	/
Cc1noc(C)c1S(=O)(=O)Nc1ccc2c(c1)CC(=O)N([C@H](C)CO)C[C@H](C)[C@@H](CN(C)Cc1ccc(C(F)(F)F)cc1)O2	/	10.4	-1.2	/
S=C(NCc1ccccc1)N1CCn2cccc2C1c1ccncc1 (configuration not stated)	5.0	-1.2	-2.4	3.6
